Data published in PubChem BioAssay (NCATS).
Inconclusive results are not listed. Active and inactive are the calls of the source. Calls follow the shape of the dose curve; as a rule, active = well fitted inhibition curve with a large enough effect; inconclusive = small, poorly fitted or top-dose-only effect; inactive = flat fitted curve, though single readings scatter.

The compounds below were run against Calcium and integrin-binding protein 1 (Homo sapiens) (UniProt Q99828) (assay: Primary qHTS for Identification of Calcium Integrin Binding Protein 1 (CIB1) Competitor (AID 1508620;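 also: GST tagged CIB1 binding a fluorescein labelled alphaIIb integrin peptide tracer; top concentration of the series differs between compounds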)). Settings: CIB1-GST / FITC-alphaIIb peptide fluorescence polarization; series mostly up to 114 µM; activity change, negative = inhibition: at the top concentration.
Calcium and integrin-binding protein 1 (Homo sapiens), sequence (Q99828 whole entry, looked up): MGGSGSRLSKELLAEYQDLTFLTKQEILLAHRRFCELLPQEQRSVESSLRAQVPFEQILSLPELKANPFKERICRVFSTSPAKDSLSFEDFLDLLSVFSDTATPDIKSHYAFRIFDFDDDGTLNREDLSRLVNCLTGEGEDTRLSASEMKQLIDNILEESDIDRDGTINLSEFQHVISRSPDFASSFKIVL
In short: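 Fluorescence polarization competition: CIB1-GST (1 uM final) preincubated with compound 15 min at room temperature, then FITC-labeled alphaIIb peptide (100 nM final) added for another 15 min. Polarization read at Ex 480/Em 540.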
% is scaled to controls: 0 for no effect and ±100 for the full control effect.

Structure (SMILES)	activity change, negative = inhibition
CC(C)(C)c1cc(C(C)(C)C)c2c(c1)C(O)(C(F)(F)F)C(=O)O2 (configuration not stated)	-13.3% (inactive)
C[C@H](NC(=O)Cc1cc(F)cc(F)c1)C(=O)N[C@@H]1N=C(c2ccccc2)c2ccccc2N(C)C1=O	-2.98% (inactive)
CCC1NC(=O)C2C(Cl)C(Cl)CN2C(=O)C(C(C)O)NC(=O)CC(c2ccccc2)NC(=O)C(CO)NC1=O (configuration not stated)	-3.05% [at 30.2 µM] (inactive)
CCCCCCn1c(=O)c(C(=O)Nc2ccc(C(=O)OCCC)cc2)c(O)c2ccccc21	-0.851% [at 30.2 µM] (inactive)
CN1CCCC1CCOC(c1cc2nccc(C(=O)O)c2[nH]1)c1ccccc1Cl (configuration not stated)	-8.17% (inactive)
CCN1CC2(COC)C3[C@@H](OC)C4C1C3(C1C[C@]3(O)[C@H](OC(=O)c5ccccc5)C1[C@]4(OC(C)=O)[C@@H](O)[C@@H]3OC)[C@H](OC)C[C@H]2O (some centres not stated)	-0.0778% (inactive)
CCN1C[C@]2(COC(=O)c3ccccc3N3C(=O)C[C@H](C)C3=O)CC[C@H](OC)[C@@]34[C@@H]5C[C@H]6[C@H](OC)[C@@H]5[C@](O)(C[C@@H]6OC)[C@](O)([C@@H](OC)[C@H]23)[C@@H]14	4.61% (inactive)
C1=C2CCCN[C@H]2[C@@H]2C[C@H]1[C@H]1CCCCN1C2	-1.69% (inactive)
Cc1cccc(NC(=O)N[C@@H]2N=C(c3ccccc3)c3ccccc3N(C)C2=O)c1	-1.3% (inactive)
COC1=CC(=O)O[C@@H](/C=C/c2ccccc2)C1	3.95% (inactive)
COC(=O)N1CCN(C(=O)Cc2ccc(Cl)c(Cl)c2)[C@@H](CN2CCCC2)C1	-2.26% (inactive)
CC12CCC3C(CCC4(O)CC(O)CCC34C=O)C1(O)CCC2C1=CC(=O)OC1 (configuration not stated)	-6.23% (inactive)
COC(=O)C1(C)CCC(O)C2(C)c3c(O)cc(C(C)C)cc3C(O)C(OC(C)=O)C12 (configuration not stated)	0.415% [at 57.7 µM] (inactive)
OCCCCC#Cc1cncc(OC[C@@H]2CCN2)c1	1.94% (inactive)
CC1C/C=C/C(O)C(O)CC/C=C/c2cc(O)cc(O)c2C(=O)O1 (configuration not stated)	-5.63% [at 57.7 µM] (inactive)
O=C(O)c1ccnc2cc(C(OCCN3CCCCC3)c3ccccc3Cl)[nH]c12 (configuration not stated)	0.384% (inactive)

Structure (SMILES)	activity change, negative = inhibition
C/C=C(\C)C(=O)OC1C(C)OC(OC2C(C)OC(OC3CCC4(C)C(=CCC5C4CCC4(C)C(C(C)OC6OC(COC7OC(CO)C(O)C(O)C7O)C(O)C(O)C6O)CCC54O)C3)CC2OC)C(O)C1OC (configuration not stated)	0.302% [at 30.2 µM] (inactive)
C[C@@](O)(COc1ccc(C#N)cc1)C(=O)Nc1ccc(C#N)c(C(F)(F)F)c1	7.13% (inactive)
C=C[C@H]1[C@H](O[C@@H]2O[C@H](CO)[C@@H](O)[C@H](O)[C@H]2O)OC=C2C(=O)OCC[C@H]21	0.797% [at 57.7 µM] (inactive)
CN(C)CCc1c[nH]c2ccc(CN3CCN(C)S3(=O)=O)cc12	-15.7% (inactive)
Cc1cn(C[C@H](N)C(=O)O)c(=O)n(Cc2cc(-c3ccccc3)sc2C(=O)O)c1=O	-2% (inactive)
CC(C)(O)[C@H]1O[C@H]2CC[C@@]3(C)[C@@](O)(CC[C@H]4Cc5c([nH]c6ccccc56)[C@@]43C)C2=CC1=O	-1.57% [at 57.7 µM] (inactive)
CO[C@H]1[C@H](O)[C@H](O[C@H]2CC[C@]3(C)C4CC[C@]5(C)[C@H](C6=CC(=O)OC6)CC[C@]5(O)C4CC[C@@H]3C2)O[C@@H](C)[C@@H]1O (some centres not stated)	-3.38% [at 57.7 µM] (inactive)
C[C@@]1(C(=O)O)CC[C@]2(C)CC[C@]3(C)C4=CC(=O)c5cc(O)c(O)cc5[C@]4(C)CC[C@@]3(C)[C@@H]2C1	-1.42% [at 57.7 µM] (inactive)
COC1CC(OC2CCC3(C=O)C(CCC4C3CCC3(C)C(C5=CC(=O)OC5)CCC43O)C2)OC(C)C1OC1OC(CO)C(O)C(O)C1O (configuration not stated)	-4.61% [at 30.2 µM] (inactive)
C/C=C(\C)C(=O)OC1CC2C(C)(C)OC(=O)CC(OC(C)=O)C2(C)C2CC(OC(=O)C(C)C)C3(C)C(c4ccoc4)CC4OC43C12C (configuration not stated)	4.9% [at 30.2 µM] (inactive)
CC(C)[C@@H](CN1CC[C@@](C)(c2cccc(O)c2)[C@@H](C)C1)NC(=O)[C@H]1Cc2ccc(O)cc2CN1	-5.74% (inactive)
COC1=CC(=O)O[C@@H](CCc2ccccc2)C1	1.08% (inactive)
COc1ccccc1CN[C@H]1C2CCN(CC2)[C@H]1C(c1ccccc1)c1ccccc1	-1.46% (inactive)
Cn1ncnc1COc1nn2c(-c3c(F)cccc3F)nnc2cc1C1CCC1	0.97% (inactive)
COC1C(O)C(C)OC(OC2C(CO)O[C@@H](O[C@@H]3CC4CCC5C(CC[C@]6(C)[C@@H](C7=CC(=O)OC7)CC[C@]56O)[C@@]4(C)[C@H](O)C3)C(O)C2O)C1O (some centres not stated)	0.925% [at 30.2 µM] (inactive)
COC1CC(O[C@H]2CC[C@@]3(C)C(=CCC4C3C(O)[C@@H](O)[C@]3(C)[C@@H](C(C)=O)CC[C@]43O)C2)OC(C)C1OC1CC(OC)C(OC2OC(C)C(O)C(O)C2O)C(C)O1 (some centres not stated)	-0.69% [at 30.2 µM] (inactive)
